The values that follow come from PubChem BioAssay (Tox21).

Inconclusive results are not listed. Calls of active or inactive are those of the source. Calls come from the whole dose curve; as a rule, active = well fitted curve in the direction sought with a large enough effect in the repeat runs; inconclusive = weak or mixed curves; inactive = no such curve, though single readings can be large; an effect the other way counts as inactive or inconclusive.

Test [1] can be described thus: A CellTox Green Cytotoxicity Assay to monitor cytotoxicity in HEK293 cells - 32 hour (AID 1224881). Note: nearly all actives have a fitted effect of over 40% in size. Note: potency is the fitted concentration of half-maximal effect. A digest of the protocol: (§1)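 Tox21 screen in HEK293: membrane-impermeant cyanine dye fluoresces on binding dead-cell DNA; compound pinned 5 h post-seeding, plates held at 37 C, signal read repeatedly through 40 h.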
The nature of test [2]: A CellTox Green Cytotoxicity Assay to monitor cytotoxicity in HepG2 cells - 0 hour (AID 1224882). Note: nearly all actives have a fitted effect of over 35% in size. The gist of the method:
(§2)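 Measurements at 0, 8, 16, 24, 32 and 40 h of treatment captured CellTox Green fluorescence in HepG2 cells that had been co-plated with reagent and preincubated 5 h at 37 C/5% CO2.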

Test [3] is described as follows: A CellTox Green Cytotoxicity Assay to monitor cytotoxicity in HepG2 cells - 32 hour (AID 1224883). Note: nearly all actives have a fitted effect of over 50% in size. Note: potency is the fitted concentration of half-maximal effect. A digest of the protocol:
as §2

Test [4] is described as follows: A CellTox Green Cytotoxicity Assay to monitor cytotoxicity in HEK293 cells - 8 hour (AID 1224884). Note: nearly all actives have a fitted effect of over 35% in size. The gist of the method:
as §1

The nature of test [5]: A CellTox Green Cytotoxicity Assay to monitor cytotoxicity in HEK293 cells - 16 hour (AID 1224888). Note: nearly all actives have a fitted effect of over 35% in size. Note: potency is the fitted concentration of half-maximal effect. The gist of the method: as §1
Test [6] in a line: qHTS RealTime-Glo MT Cell Viability Assay in HepG2 cells - 0 hour (AID 1224889). Note: nearly all actives have a fitted effect of over 50% in size. Note: potency is the fitted concentration of half-maximal effect. The gist of the method: (§3)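 Luminescence read-out: viable HepG2 cells reduce a prosubstrate to a NanoLuc substrate, giving a signal proportional to live cell number. Reads taken at 0, 8, 16, 24, 32 and 40 h of compound exposure at 37 C.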
For orientation: Quantitative high-throughput screening tests each substance at several concentrations.

The nature of test [7]: A CellTox Green Cytotoxicity Assay to monitor cytotoxicity in HepG2 cells - 8 hour (AID 1224890). Note: nearly all actives have a fitted effect of over 45% in size. Note: potency is the fitted concentration of half-maximal effect. The gist of the method:
as §2

A short description of test [8]: qHTS RealTime-Glo MT Cell Viability Assay in HepG2 cells - 16 hour (AID 1224885). Note: nearly all actives have a fitted effect of over 50% in size. Note: potency is the fitted concentration of half-maximal effect. The gist of the method: as §3
Test [9] in a line: qHTS RealTime-Glo MT Cell Viability Assay in HEK293 cells - 24 hour (AID 1224886). Note: nearly all actives have a fitted effect of over 50% in size. Note: potency is the fitted concentration of half-maximal effect. The gist of the method: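 Nonlytic real-time viability readout: viable cells convert prosubstrate to NanoLuc substrate, giving luminescence proportional to live cell number. HEK293, 600 cells/well, compound added after 5 h, continuous culture at 37 C.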
The nature of test [10]: qHTS RealTime-Glo MT Cell Viability Assay in HEK293 cells - 8 hour (AID 1224887). Note: nearly all actives have a fitted effect of over 50% in size. Note: potency is the fitted concentration of half-maximal effect. A digest of the protocol: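 HEK293 + NanoLuc + prosubstrate, 600 cells/well; 5 h, 37 C/5% CO2; compound 23 nL in DMSO by pintool; 37 C; luminescence read at 0, 8, 16, 24, 32 and 40 h time points.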

On to `CCCC(C)C`, for which the Potency result in test [1], in test [2], in test [3], in test [4], in [5] and in test [6] was “inactive” throughout. Further, the Potency entry in test [7] is “inactive”.

`Cc1occc1S`: the Potency result in [1], in test [2], in test [3], in [8], in test [9] and in test [5] was “inactive” throughout. Also, the Potency result in [6] and in [7] was “inactive” each time.

`N#Cc1c(F)cccc1F`: the Potency entry in [1], in test [2], in [3], in [4], in [9] and in test [10] was “inactive” in each case. Further, the Potency result in test [5], in test [6] and in [7] was “inactive” throughout.

Turning to `O=C(NS(=O)(=O)/C=C/c1cccs1)c1ccc(F)cc1Br`, the Potency entry in test [1], in [2], in test [3], in test [4], in [9] and in test [10] was “inactive” in each case. The Potency entry in test [5] and in [7] was “inactive” in each case. For the same molecule, the Potency in [6] is 15.5 µM (active).

Consider `O=c1c2ccccc2nnn1CCl`, for which the Potency result in test [1], in [2], in test [3], in [4], in test [9] and in [10] was “inactive” each time. Besides, the Potency entry in [5], in [6] and in test [7] was “inactive” each time.

Take `CC1=CC(=O)/C(=C(/C)O)C(=O)O1`: the Potency result in test [1], in test [2], in [3], in test [4], in test [9] and in test [10] was “inactive” throughout. The Potency entry in [5], in test [6] and in [7] was “inactive” throughout.

As for `CCCCOCCOCCOCCOCCO`, the Potency entry in test [1], in [2], in test [3], in test [4], in test [9] and in test [10] was “inactive” in each case. For the same molecule, the Potency result in test [5], in test [6] and in test [7] was “inactive” in each case.

In the case of `Oc1ccc(O)c2c(O)cccc12`, the Potency result in [1], in test [2], in [3], in test [4], in test [9] and in test [5] was “inactive” each time. For the same molecule, the Potency result in test [6] and in test [7] was “inactive” in each case.

For `CCCCCCCCCC(=O)OCC`, the Potency entry in test [1], in [2], in [3], in test [4], in [9] and in [10] was “inactive” in each case. Also, the Potency entry in [5], in test [6] and in test [7] was “inactive” in each case.

For `C=CC(=O)OCC(C)OCC(C)OCC(C)OC(=O)C=C` (configuration not stated), the figures for the Potency in [1], in [3] and in test [9] were 54.9 µM (active), 54.9 µM (active) and 43.6 µM (active), respectively. Also, the Potency result in [2], in test [4], in test [5], in [6] and in test [7] was “inactive” each time.

With `O=C(O)Cn1c(C(=O)Nc2nc(-c3ccccc3Cl)cs2)cc2ccccc21`, the Potency entry in [1], in test [2], in test [3], in test [9], in test [10] and in test [5] was “inactive” in each case. Moreover, in test [7], the Potency entry is “inactive”.

Turning to `SC1CCCC1`, the Potency result in test [1], in test [2], in test [3], in [4], in test [9] and in test [10] was “inactive” in each case. Also, the Potency entry in test [5], in test [6] and in [7] was “inactive” each time.

With `C1=Cc2ccccc2C1`, the Potency result in test [1], in test [2], in test [3], in test [8], in [9] and in test [10] was “inactive” throughout. The Potency entry in [5], in test [6] and in test [7] was “inactive” each time.

Take `CCOC(=O)C1=C(C)NC(C)=C(C(=O)OC)C1c1cccc([N+](=O)[O-])c1` (configuration not stated): the Potency result in test [1], in test [2], in [3], in test [4], in test [5] and in test [7] was “inactive” in each case. The Potency in [6] is 7.56 µM (active).

`CN1CCC(OC(c2ccccc2)c2ccccc2)CC1`: the Potency entry in test [1], in test [2], in test [3], in test [4], in test [9] and in test [5] was “inactive” throughout. The Potency entry in [6] and in [7] was “inactive” each time.

On to `NC(N)=NN=C(/C=C/c1ccc([N+](=O)[O-])o1)/C=C/c1ccc([N+](=O)[O-])o1`, for which the Potency is 8.49 µM (active) in test [1]; 2.39 µM (active) in test [3]; 2.13 µM (active) in test [8]; 6.01 µM (active) in test [10]; 9.52 µM (active) in test [5]; 9.52 µM (active) in [7]. Moreover, the Potency result in [2] and in test [6] was “inactive” throughout.

Consider `CN1CCC(=C2c3ccccc3CCc3sccc32)CC1`, for which the Potency result in test [1], in test [2], in test [4], in [9], in test [10] and in test [5] was “inactive” each time. The Potency entry in test [6] and in [7] was “inactive” each time. For the same molecule, the Potency in test [3] was 23.9 µM (active).

For the molecule `Oc1ccc2c(c1)OCO2`, the Potency result in test [1], in test [2], in test [3], in test [4], in test [9] and in [10] was “inactive” in each case. Besides, the Potency result in test [5], in test [6] and in test [7] was “inactive” each time.

In the case of `Cc1ccc2c(ccc3ccccc32)c1`, the Potency result in test [1], in test [2], in test [3], in [4], in test [9] and in [10] was “inactive” in each case. In addition, the Potency result in test [5], in test [6] and in test [7] was “inactive” throughout.

For `Cc1ccc(C(=O)C(C)CN2CCCCC2)cc1` (configuration not stated), the Potency result in [1], in test [2], in [3], in [4], in test [9] and in test [5] was “inactive” throughout. Also, the Potency result in test [6] and in test [7] was “inactive” in each case.

In the case of `CN1CCN(C2=Nc3cc(Cl)ccc3Nc3ccccc32)CC1`, the Potency entry in test [1], in test [2], in test [4], in test [10], in test [6] and in test [7] was “inactive” throughout. In addition, the Potency in test [3] was 23.9 µM (active); in test [5], 4.25 µM (active).

Turning to `O=S1(=O)N=C(O)c2ccccc21`, the Potency result in test [1], in test [2], in test [4], in test [8], in test [9] and in test [10] was “inactive” in each case. The Potency result in test [5], in test [6] and in test [7] was “inactive” in each case.

For the molecule `Oc1ccc(Sc2ccc(O)cc2)cc1`, the Potency result in test [1], in test [2], in test [3], in test [4], in test [5] and in test [6] was “inactive” throughout. The Potency entry in test [7] was “inactive”.

Regarding `Nc1ccc(C(=O)Nc2ccccc2N)cc1`, the Potency entry in [1], in test [2], in test [4], in [5], in test [6] and in [7] was “inactive” each time. In [3], the Potency was 7.56 µM (active).

In the case of `CNCC[C@@H](Oc1ccccc1C)c1ccccc1`, the Potency entry in test [1], in test [3], in test [4], in [8], in test [9] and in [10] was “inactive” each time. Moreover, the Potency result in [5] and in test [7] was “inactive” in each case.

`O=C(Nc1ccccc1)OCC(CN1CCCCC1)OC(=O)Nc1ccccc1` (configuration not stated): the Potency result in test [1], in [4], in test [8], in [5], in [6] and in [7] was “inactive” in each case.

On to `CC(=O)O[C@@H]1C(=O)O[C@@H]2[C@H]1OC(=O)[C@@H]2OC(C)=O`, for which the Potency result in [1], in [2], in test [4], in test [8], in test [9] and in test [10] was “inactive” each time. Besides, the Potency result in test [5], in test [6] and in [7] was “inactive” in each case.
